Most compounds without a hit are left out; they make up all but 3.4% or so of the library.
Tau fil binding = qHTS Assay for Tau Filament Binding | 71,000 tested, 2% active | Microtubule-associated protein tau (Homo sapiens), P10636 | Potency, µM (top dose mostly 57.1 µM) | recombinant tau filaments, thioflavin S fluorescence, 15 h; filaments grown with octadecylsulfate alongside compound | AID 596, 2007;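 further: actives lower thioflavin S fluorescence by blocking filaments or displacing dye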
Target sequence (P10636 whole entry, looked up): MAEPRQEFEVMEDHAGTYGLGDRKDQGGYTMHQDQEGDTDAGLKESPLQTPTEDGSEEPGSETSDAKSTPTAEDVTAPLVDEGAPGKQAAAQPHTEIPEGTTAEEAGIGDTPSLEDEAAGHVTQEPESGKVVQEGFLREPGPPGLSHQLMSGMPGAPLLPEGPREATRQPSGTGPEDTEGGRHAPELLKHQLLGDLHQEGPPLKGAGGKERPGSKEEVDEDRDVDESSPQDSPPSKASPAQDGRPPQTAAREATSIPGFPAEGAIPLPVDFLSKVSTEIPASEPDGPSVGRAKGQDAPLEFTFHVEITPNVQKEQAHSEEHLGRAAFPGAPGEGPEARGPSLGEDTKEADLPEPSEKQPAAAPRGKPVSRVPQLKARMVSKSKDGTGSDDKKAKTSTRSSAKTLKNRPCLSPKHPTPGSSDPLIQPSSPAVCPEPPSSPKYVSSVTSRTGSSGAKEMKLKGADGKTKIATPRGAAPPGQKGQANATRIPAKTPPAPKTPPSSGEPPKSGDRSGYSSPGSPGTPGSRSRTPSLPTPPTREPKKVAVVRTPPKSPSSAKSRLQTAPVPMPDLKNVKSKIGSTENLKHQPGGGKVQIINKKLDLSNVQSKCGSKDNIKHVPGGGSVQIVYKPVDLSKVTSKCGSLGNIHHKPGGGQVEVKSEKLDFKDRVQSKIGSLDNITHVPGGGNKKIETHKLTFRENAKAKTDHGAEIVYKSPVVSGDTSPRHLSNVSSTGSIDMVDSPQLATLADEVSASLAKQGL
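Read-out: ThS fluorescence, 450 nm excitation/510 nm emission; lower signal marks blocked filament formation or displaced dye. Tau at 1 uM with 30 uM ODS, 10 uM ThS, 5 mM DTT, 100 mM NaCl, 10 mM HEPES pH 7.4; 15 h, 37 C.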
p53ts 32C tox = qHTS Screen for Compounds that Selectively Target Cancer Cells with p53 Mutations: Cytotoxicity of p53ts Cells at the Permissive Temperature | AID 924, 2007 | 130,000 tested, 0.93% active | H1299-p53A138V at 32C, ATP luminescence viability, 24 h | Potency, µM (highest dose often 46.1 µM), usual class: cytotoxic; further: nearly all actives have a fitted effect of over 55% in size
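H1299-p53 A138V cells (temperature-sensitive p53) exposed 24 h to up to 46 uM compound at 32C, where p53 is wild-type in conformation. Viability read as ATP luminescence and normalised to DMSO and 100 uM tamoxifen. AC50 fitted with the Hill equation.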
Imprint erasure = qHTS Assay for Compounds that Induce Erasure of Genomic Imprints; 110,000 tested, 0.02% active; Potency, µM (titrated, usually from 60.7 µM), hits mostly activators; mouse ES Peg3-LacZ reporter, beta-gal luminescence, 40 h
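Each well holds 300 Peg3LacZ-Neo (maternal) female ES cells incubated 40 h at 37C, 5% CO2. LacZ is measured by BetaGlo luminescence, with AC50 and maximum efficacy derived from dose-response curves.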
FLuc inh = qHTS Assay for Inhibitors of Firefly Luciferase. Potency, µM (series often up to 57.1 µM), actives largely listed as inhibitors. 72,000 tested, 2.2% active. purified firefly luciferase, luminescence, 8 min; further: nearly all actives have a fitted effect of over 40% in size
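Substrate buffer containing 10 uM ATP (pH 7.2 imidazole, Mg2+, KCl, detergent, BSA) is dispensed, compound pinned in, then luciferase/luciferin detector mix added. After 8 min at ambient temperature, light output is measured.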
p53ts 39C kill = qHTS Screen for Compounds that Selectively Target Cancer Cells with p53 Mutations: Cytotoxicity of p53ts Cells at the Nonpermissive Temperature; Potency, µM (titrated, usually from 46.1 µM), usual class: cytotoxic; AID 902, 2007; 130,000 tested, 1.5% active; H1299-p53A138V viability at 39C, ATP luminescence, 24 h; further: nearly all actives have a fitted effect of over 55% in size
A number is an active result; 0 = inactive; ? = inconclusive; - = not tested or not shown; [ ] = another dose, or the depositor's remark. The call rests on the fitted dose curve; in most records, active means well fitted curve in the direction sought with a large enough effect; inconclusive means small, poorly fitted or top-dose-only effect, or another doubt; inactive means no such curve, though single readings can be large; an effect the other way counts as inactive or inconclusive.

SMILES | Tau fil binding | p53ts 32C tox | Imprint erasure | FLuc inh | p53ts 39C kill
COc1ccc(C(c2nnnn2Cc2ccc(F)cc2)N2CCN(c3ccc(OC)cc3)CC2)cc1 (configuration not stated) | 10µM | 0 | 0 | 0 | 0
CCC(CC)C(=O)Nc1ccc(-c2cn3cccnc3n2)cc1 | - | ? | 0[10.9 µM] | - | 0
COc1ccc2[nH]cc(CCNc3nc(-c4ccc(N(C)C)cc4)nc4ccccc34)c2c1 | 0 | 10µM | 0 | 0.63µM | 13µM
CCCCS(=O)(=O)c1nc(-c2ccc(Br)cc2)cc(-c2ccccc2)c1C#N | - | 2µM | 0[10.9 µM] | - | ?
Cc1ccc2nc(NCc3ccccc3)[nH]c2c1 | - | - | - | 10µM | -
Cc1ccc(NC(=O)Cn2c(=O)ccc3cc(S(=O)(=O)N4CCCC4)ccc32)cc1N(C)C | - | 0 | 0[10.9 µM] | - | 0
CCOC(=O)c1c(NC(=O)C(C)Oc2ccccc2F)sc(C(C)=O)c1C (configuration not stated) | - | 0 | 0[10.9 µM] | - | 0
COc1ccc(CN2COc3ccc4c(-c5ccccc5)cc(=O)oc4c3C2)cc1OC | - | 0 | 0[10.9 µM] | - | 0
Cc1cc(=O)n(CC(=O)N2CCN(c3ccccc3F)CC2)c2c1c(C)nn2C | - | 0 | 0[10.9 µM] | - | 0
CCc1cccc(C)c1NC(=O)CCCn1c(C)c2cnn(-c3ccccc3)c(=O)c2c1C | - | 0 | 0[10.9 µM] | - | 0
O=C(NCCc1ccccc1)c1ccc(Nc2nc3ccccc3n3nnnc23)cc1 | - | 0 | 0[10.9 µM] | - | ?
COc1ccc2c(c1)C(c1ccccc1C)CC(=O)O2 (configuration not stated) | - | - | 0 | - | -
COCCN(CCOC)C(=O)c1cc2c(=O)n3ccccc3nc2n1C | - | 0 | 0[10.9 µM] | - | 0
CCC1CN(C(=O)N2CCC(C(=O)NCc3ccco3)CC2)c2ccccc2O1 (configuration not stated) | - | 0 | 0[10.9 µM] | - | 0
COc1cccc2[nH]c(-c3ccccn3)nc12 | 0[11.4 µM] | ? | 0[10.9 µM] | 3.16µM | ?
Cc1ccc2c(c1)c(=O)c1ccccc1n2CCCC(=O)Nc1ccc(C)c(C)c1 | - | 0 | 0[10.9 µM] | - | 0
CN(C)c1cccc(C(=O)Nc2cccc(F)c2)c1 | 0 | ? | 0 | 16µM | 0
O=C1C(=C2CCCCC2)SC(=S)N1Cc1ccco1 | 0[11.4 µM] | 0 | 0 | 0 | 0
CCOc1ccc2nc(N3CCC(C(=O)N4CCN(C(=O)c5ccco5)CC4)CC3)sc2c1 | 0 | ? | 0 | 7.94µM | ?
Cc1sc2ncnc(SCc3ccco3)c2c1C | 0 | 0 | 0 | 0 | 0
Cc1cc(C)cc(Nc2cc(C(=O)NCCCN(C)C3CCCCC3)c3ccccc3n2)c1 | - | ? | 0[10.9 µM] | - | 7.94µM
O=C(Nc1cccc(C(=O)N2CCCCC2)c1)c1nsc2ccccc12 | - | 15.8µM | 0[10.9 µM] | - | 10µM
Cc1ccc(NC(=O)Cn2c(=O)n(Cc3ccco3)c(=O)c3ccc(C(=O)NC4CCCC4)cc32)c(C)c1 | - | 0 | 0[10.9 µM] | - | 12.6µM
CCCSc1nnc(Cc2cc(=O)[nH]c(=O)[nH]2)n1-c1cc(C)ccc1C | 0 | 0 | 10µM | 0 | 0
CN(C)c1ccc(/C=c2\sc3n(c2=O)CCCN=3)cc1 | 0 | 13µM | 0 | 2.5µM | 13µM
SMILES | Tau fil binding | p53ts 32C tox | Imprint erasure | FLuc inh | p53ts 39C kill
Cc1ccc2cc3cc(C(=O)N(C)c4ccccc4C)oc3nc2c1 | - | ? | 0[10.9 µM] | - | 10µM
CCN1C(=S)SC(=O)C1=C1C=C(C)N(Cc2ccco2)C(C)=C1 | 0 | 0 | 0 | 10µM | 0
CCN1CCN(c2cc(C)c3cc(NC(=O)c4ccccc4F)ccc3n2)CC1 | - | 0 | 0[10.9 µM] | - | 0
Cc1ccc(S(=O)(=O)NCC(Nc2cccc(Cl)c2)c2ccccc2)cc1 (configuration not stated) | - | ? | 0[10.9 µM] | - | 16µM
CN1CCN(c2nc(N3CCN(CCO)CC3)nc3ccccc23)CC1 | 0 | 0 | 0 | 0 | 0
Cc1cccc(-n2ncc3c(NCCOCCO)ncnc32)c1 | - | ? | 0[10.9 µM] | - | ?
Cc1ccc2c(c1)N(C(=O)CCC(=O)NCc1cccs1)CC(C)O2 (configuration not stated) | - | 0 | 0[10.9 µM] | - | 0
CC(CN1c2ccccc2Sc2ccccc21)N(C)C (configuration not stated) | - | 0 | 0 | 0 | 0
COc1ccccc1N1CCN(C(=O)C2CCN(S(=O)(=O)Cc3ccccc3)CC2)CC1 | - | 0 | 0[10.9 µM] | - | 0
O=S(=O)(O)c1cc(S(=O)(=O)O)c2c(N=Nc3cccc4ccccc34)c(O)ccc2c1 | 3.98µM | 0[9.22 µM] | 0[10.9 µM] | ? | 0[9.22 µM]
O=c1cnc2cnc(Oc3cccc(Cl)c3)nc2n1CCc1ccccc1 | 25.1µM | 0 | ? | 0[11.4 µM] | 0
Cc1ccc(-c2nc(Nc3ccccc3)n[nH]2)cc1 | 0 | 0 | 0 | 13µM | 0
Cc1ccc(CNc2ccc(-c3nc(-c4ccco4)no3)cc2[N+](=O)[O-])cc1 | - | 0 | 0[10.9 µM] | - | 0
Cc1ccc(C(=O)Nc2nnn(C)n2)cc1 | 0 | ? | 0 | 25µM | ?
Nc1ccccc1N=Nc1c(S(=O)(=O)O)cc2cc(S(=O)(=O)O)cc(O)c2c1O | 0[11.4 µM] | 0[9.22 µM] | 0[10.9 µM] | ? | 0[9.22 µM]
CC(C)(C)C(=O)[C@H](C(c1ccccc1)N1CCOCC1)N1CCOCC1 (some centres not stated) | - | - | 0[10.9 µM] | - | -
CCc1nnc(NC(=O)c2nc(SCc3ccccc3F)ncc2Cl)s1 | - | 0 | 0[10.9 µM] | - | 0
COc1cc2[nH]c(=O)n(CCC(=O)NC3CCCC3)c(=O)c2cc1OC | 0 | 0 | 0 | 0 | 0
COc1ccc(CC(=O)Nc2cc(-c3cn4cccnc4n3)ccc2C)cc1OC | - | 0 | 0[10.9 µM] | - | ?
CCc1nnc(NC(=O)c2nc(S(=O)(=O)Cc3cccc(C)c3)ncc2Cl)s1 | - | ? | 0[10.9 µM] | - | 5.01µM
O=C(NC(=S)N(CCc1ccccc1)CCc1ccccc1)c1ccco1 | - | 0 | - | - | 11.2µM
COC(=O)c1nn(-c2ccc(-c3ccccc3)cc2)cc1O | 0 | 7.94µM | 0 | 3.16µM | ?
Cn1c(NCc2cccs2)nc2ccccc21 | 0 | 0 | 0 | 0 | 0
CCc1ccc(S(=O)(=O)c2c(C(=O)c3ccc(C)c(C)c3)cnc3ccccc23)cc1 | - | 0 | ? | - | 0
Cc1ccc(OCCCn2c(CO)nc3ccccc32)cc1 | 0 | 0 | 0 | 20µM | 0
Nc1nc(CSc2n[nH]c(-c3ccccc3)n2)nc(Nc2ccccc2)n1 | 0 | 0 | 0 | 0 | 0
Cc1ccc2cc3cc(C(=O)N4CCCCC4C)oc3nc2c1 (configuration not stated) | 0 | 12.6µM | 0 | 12.6µM | ?
c1csc(CNc2ccnc(-c3ccoc3)n2)c1 | 0 | 0 | 0 | 0[2.29 µM] | 0
Cc1ccc(S(=O)(=O)Nc2cccc(-c3ccc(N4CCC(C)CC4)nn3)c2)s1 | - | 13µM | 0[10.9 µM] | - | 4µM
CCc1ccc(C2=NN(CCC(=O)NCCc3ccc(OC)c(OC)c3)C(=O)CC2)cc1 | - | 0 | 0[10.9 µM] | - | 0
